Shiga toxin inh: inhibitors of Shiga toxin in Vero cells. Vero cells, Shiga toxin protein synthesis inhibition reporter. inhibition, % at 38.7 µM. actives 9.2% (n = 290,000). AID 2315; in the data active = inhibition mostly above about 28%, no sharp cut-off; inactive = mostly below about 43%; also: 0% is about no effect
Pf growth 48h: inhibits P. falciparum growth in the first generation, 48 h; P. falciparum luciferase growth in erythrocytes, 48 h; Potency, µM (series often up to 28.7 µM), without a hit: top-dose activity change, negative = inhibition, hits mostly inhibitors; actives 5.9% (n = 310,000); also: potency is read from the fitted curve at half-maximal effect; % is scaled to controls: 0 for no effect and ±100 for the full control effect
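Read-out is firefly luciferase luminescence from an integrated reporter in P. falciparum, so falling signal marks reduced parasite growth. Infected erythrocytes were at 2% hematocrit and 0.1% parasitemia (final) in Albumax-supplemented RPMI 1640.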
HCMV inh: inhibitors of human cytomegalovirus. HFF cells, HCMV-luciferase reporter, 72 h; active compounds read low. activity change, negative = inhibition, % at 57.5 µM. actives 4.5% (n = 410,000); in the data active = activity change below about -60%; inconclusive = no clear call, values can overlap the other calls; inactive = above about -39%; also: % is scaled to controls: 0 for no effect and ±100 for the full control effect
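Luciferase read-out from HCMV-luciferase-infected HFFs (MOI 1 PFU/cell) 72 h post infection at 37C; compounds added after 16 h cell attachment; activity normalized between buffer-only basal and Salinomycin (10uM) inhibitor controls.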
Pf growth 96h: P. falciparum growth inhibition at 96 hour, primary screen for plastid delayed-death inhibitors. Potency, µM (titrated, usually from 28.7 µM), for the others: at the top dose activity change, negative = inhibition, actives largely listed as inhibitors. P. falciparum luciferase reporter growth, 96 h. actives 6.9% (n = 320,000); also: potency is read from the fitted curve at half-maximal effect; % is scaled to controls: 0 for no effect and ±100 for the full control effect
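Parasite growth measured via integrated firefly luciferase reporter in P. falciparum. Infected erythrocytes at 2% hematocrit, 0.05% parasitemia final were treated 96 hours at 37 C under 5% CO2, and luminescence was read.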
Cycloheximide cs: affects cycloheximide protein synthesis inhibition readout, counter-screen; cell reporter, cycloheximide protein synthesis inhibition counterscreen; max response, %; actives 12% (n = 300,000); AID 2314; in the data active = max response mostly above about 13%, no sharp cut-off; inactive = mostly below about 14%; also: read at 38.3 µM for the half of the compounds with a filed dose; 0% is about no effect
* hit, by the source's call; u = inconclusive; x = not tested or not shown. Sampled rows, rich in hits. Any-hit rate of the full collection: about 20%. Unless noted, calls follow the shape of the dose curve; as a rule, active = well fitted inhibition curve with a large enough effect; inconclusive = small, poorly fitted or top-dose-only effect, or another doubt; inactive = no such curve, though single readings can be large or run the other way.

SMILES	Shiga toxin inh	Pf growth 48h	HCMV inh	Pf growth 96h	Cycloheximide cs
Cc1nc(C(=O)NNC(=O)c2ccc(C(F)(F)F)cc2)cs1	25	u	-89*	u	17
Cc1cccc(-c2nc(CN3CCCC(C(=O)NC4CCCC4)C3)c(C)o2)c1 (stereo not drawn)	-12	u	29	-21%	-2
O=C(CSc1ncn(-c2ccccc2)n1)Nc1nc2c(s1)CCCC2	23	11%	-26	x	11
CC(=O)N1c2ccc(S(=O)(=O)NCCC(=O)NCCc3ccc(C)cc3)cc2CC1C (stereo not drawn)	-4	u	0	41%	17
CCCCCN(C(=O)CCC(=O)OCc1ccccc1C(F)(F)F)c1c(N)n(CCCC)c(=O)[nH]c1=O	-8	-7%	17	u	-1
N=C(N)Sc1nc(N2CCCCC2)nc(N2CCCCC2)n1	-6	27%	28	9%	0
N#CCn1cc(/C=N/NC(=O)c2cc3c(ccc4ccccc43)o2)c2ccccc21	-4	9.3µM*	-39	12µM*	7
Cn1c(C(=O)c2ccccc2)nc2ccccc21	58*	48%	6	31%	26*
COc1cccc(N=c2oc3ccc(OC)cc3cc2-c2nc3ccccc3[nH]2)c1	94*	76%	-4	62%	40*
N#Cc1ccc(NC(=O)CCc2nc3ccccc3s2)cc1	10	2%	10	4%	8
Cc1cc(Cl)ccc1C(=O)C1CCCN(C(=O)/C=C/c2cnn(C)c2)C1 (stereo not drawn)	-9	8%	-1	4.1µM*	1
COc1cc(C(=O)NNC(=O)c2nn(C)c(=O)c3ccccc23)cc(OC)c1OC	x	x	34	x	x
Cc1sc(N/N=C/c2cccs2)nc1-c1ccccc1	84*	37%	u	u	43*
COc1ccc(C2N=C(N)Nc3nc4ccccc4n32)cc1 (stereo not drawn)	x	x	-13	x	x
CC(=O)c1cccc(NC(=O)c2csc3c2CCCCC3)c1	55*	-16%	-22	u	37*
COc1ccc(NC(=O)CN(C)C(=O)CCC2CCCC2)cc1	-15	13%	-29	-4%	-2
CC(C)OC(=O)C(C(=O)C(F)(F)F)c1cc(NS(=O)(=O)c2ccc3ccccc3c2)c2ccccc2c1O (stereo not drawn)	11	9.3µM*	x	3.3µM*	0
CC(=O)Oc1cccc(/C=C2\Sc3ccccc3C2=O)c1	51*	-23%	-18	1%	28*
CCCCCn1cc2c(c1-c1ccc(Cl)cc1)c(=O)n(C)c(=O)n2C	x	x	0	x	x
CCSc1nsc(NC(=O)Nc2ccc(F)cc2F)n1	87*	-1%	x	-19%	59*
CCOc1ccccc1/C=N/Nc1ccnc(=O)[nH]1	28	u	-99*	u	24*
CC1CCN(c2oc(-c3ccc(F)cc3)nc2C#N)CC1	62*	51%	-23	24%	41*
CCOC(=O)CCSc1nc(C)c2cc(C)ccc2n1	75*	x	-15	138%	30*
CC(C)(C)c1nc(SCC(=O)Nc2nc3c(s2)CCCC3)c2ccccc2n1	4	1.2µM*	-61*	u	-2
CCCCCc1c(-c2ccccc2OC)ncn1CCc1ccccc1OC	x	x	-83*	x	x
SMILES	Shiga toxin inh	Pf growth 48h	HCMV inh	Pf growth 96h	Cycloheximide cs
CC(=O)Nc1ccc(NC(=O)COC(=O)/C=C/c2ccc3c(c2)OCO3)cc1	x	-5%	0	-5%	x
CCOC(=O)c1cnc2nc(C)[nH]n2c1=O	-5	6%	-19	48%	-3
C(=N\N1CCN(Cc2ccccc2)CC1)/c1cccnc1	28	33%	-34	6.6µM*	10
CCc1ccc(N2C(=O)CN(Cc3ccc(OC)c(OC)c3)C2=S)cc1	-12	u	u	45%	-1
CCOc1cccc(NC(=O)C(Cc2cccs2)c2nn[nH]n2)c1 (stereo not drawn)	-4	47%	-5	u	2
CCCCN(CCCC)CCCN1CC(=O)N2[C@@H](Cc3c([nH]c4ccccc34)C2(C)C)C1=O	-2	9.3µM*	-7	u	-2
CCn1cc(C(=O)OCC(=O)c2cc(C)n(-c3ccc(OC(F)F)cc3)c2C)c(=O)c2ccc(C)nc21	-7	-17%	-21	u	-1
Cc1ccc(-n2c(SCC(=O)Nc3c(C)cccc3C)nc(O)c(C)c2=O)cc1	x	x	32	x	x
Cc1ccc(C)c(-n2c(CCC(=O)O)ccc2-c2ccc(Cl)cc2)c1	x	x	27	x	x
Cc1ccc(S(=O)(=O)N[C@@H](C)CO)cc1	x	x	82	x	x
Cc1ccccc1NS(=O)(=O)c1ccc(NC(=O)N2CCCCC2)cc1	7	u	-18	-9%	19
CCNc1nc(NCC)nc(N(CC)C(N)=S)n1	18	2%	23	-19%	-1
C#CCOCCOCCOCCNc1nc(N2CCOCC2)nc(N2CCN(C(=O)[C@H](C)n3cc(CCCN=C(N)N)nn3)CC2)n1	-11	19%	-2	-23%	-3
O=C(Nc1cccc(S(=O)(=O)N2CCCCC2)c1)c1ccc(S(=O)(=O)C(F)F)cc1	2	u	-64*	u	1
NCCNC(=O)c1c(NC(=O)c2ccccc2)sc2c1CCCC2	46	u	75	u	24*
O=C(C1CCCN(c2ncnc3c2nc2n3CCCCC2)C1)N1CCN(c2ccccc2F)CC1 (stereo not drawn)	7	u	9	10%	4
CCCCc1c(O)c2ccccc2n(CCCC)c1=O	-5	2%	9	7%	-3
CC(=O)Nc1ccc(SCC(=O)c2cc(C)n(-c3ccccc3F)c2C)cc1	125*	34%	-95*	-23%	74*
COc1ccc(S(=O)(=O)Nc2nc3ccccc3nc2NCC2CCCO2)cc1 (stereo not drawn)	17	8%	-23	9%	2
CCOC(=O)c1c(NC(=O)c2c(C(=O)O)cccc2[N+](=O)[O-])sc(C)c1C	34	0%	-28	-19%	-3
COc1ccc(N(CC(=O)NC2CCCC2)C(=O)c2ccc(N3CCCCC3)nc2)cc1	30	9.3µM*	4	u	-7
COc1ccc(F)cc1-c1cc(C(=O)NCc2cccc(Cl)c2)[nH]n1	x	x	-28	x	x
C/C(=N\Nc1ccccn1)c1cccs1	93*	342%	114	264%	46*
Cc1ccccc1C(=O)Nc1ccc(CN2CCOCC2)cc1	2	-11%	14	92%	8
C#CCN(C[C@H]1[C@H](OC(=O)NCc2ccco2)[C@H](OC(=O)NCc2ccco2)C[C@H]2C(=O)N(c3ccccc3)C(=O)[C@@H]12)S(=O)(=O)c1ccc(C)cc1	x	x	7	x	x
SMILES	Shiga toxin inh	Pf growth 48h	HCMV inh	Pf growth 96h	Cycloheximide cs
COc1ccc(CC(=O)c2ccc(OC3OC(CO)C(O)C(O)C3O)cc2O)cc1 (stereo not drawn)	84*	10%	-7	u	14*
CCOc1ccc2nc(NC(=O)c3cc(=O)c4ccc(C)cc4o3)sc2c1	x	x	11	x	x
COc1ccc(NC(=O)c2ccc3[nH]c(C)c(C)c3c2)c(OC)c1	51	-16%	-27	-11%	14
C=CCn1c(SCC(=O)Nc2cccc(OC)c2)nnc1-c1cccnc1	-48	0%	14	u	19*
CC1=NN(c2ccccc2)C(=O)C1/C=C1\NC(=S)NC1=O (stereo not drawn)	20	32%	23	-47%	-3
Fc1ccc(OCc2nn[nH]n2)c(F)c1	-18	-4%	-32	u	-4
COC(=O)c1cccc(NS(=O)(=O)c2cccs2)c1C	37	19%	55	x	13
CCC(Sc1ccccc1C(=O)O)C(=O)O (stereo not drawn)	-12	x	21	x	2
